# Results as given in the supplement of paper PMC12669032.
# A number with no mark means an inactive call.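 The calls were made as follows: active = AUC reduced over 20% with Padj below 0.05 in at least 2 of 3 replicates; inactive = otherwise.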
# Columns and labels:
# Assay in all cases: growth AUC relative to DMSO control (median of replicates) (fraction); higher = more growth (less inhibition), active = hit call of the paper
# Details in all cases: 20 µM; 24 h
# Akkermansia muciniphila = tested on: Akkermansia muciniphila
# Method in brief: (§1)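 Gut bacterial monocultures were grown anaerobically at 37 °C in mGAM from a starting OD600 of 0.05 with 20 µM compound (1% DMSO), in round-bottom 96-well plates under pierced gas-permeable seals, and OD600 was read hourly for 24 h. With the minimum OD set to 0, area under the growth curve was normalised to the plate median of solvent-only wells, or to row and column medians on the industrial chemical plate. Each value is the median of three biological replicates grown on separate days.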
# Bacteroides caccae = tested on: Bacteroides caccae
# Method in brief: as §1
# Bacteroides clarus = tested on: Bacteroides clarus
# Method in brief: as §1
# Bacteroides dorei = tested on: Bacteroides dorei
# Method in brief: as §1
# Bacteroides stercoris = tested on: Bacteroides stercoris
# Method in brief: as §1
# [1] = tested on: Bacteroides thetaiotaomicron
# Method in brief: as §1
# Bacteroides uniformis = tested on: Bacteroides uniformis
# Method in brief: as §1
# [2] = tested on: Bifidobacterium longum subsp. longum
# Method in brief: as §1
# Clostridium difficile = tested on: Clostridium difficile
# Method in brief: as §1
# Collinsella aerofaciens = tested on: Collinsella aerofaciens
# Method in brief: as §1
# Coprococcus comes = tested on: Coprococcus comes
# Method in brief: as §1
# Escherichia coli ED1a = tested on: Escherichia coli ED1a
# Method in brief: as §1
# Escherichia coli IAI1 = tested on: Escherichia coli IAI1
# Method in brief: as §1
# Eubacterium rectale = tested on: Eubacterium rectale
# Method in brief: as §1
# [3] = tested on: Fusobacterium nucleatum subsp. animalis
# Method in brief: as §1
# Lactobacillus gasseri = tested on: Lactobacillus gasseri
# Method in brief: as §1
# Lactobacillus paracasei = tested on: Lactobacillus paracasei
# Method in brief: as §1
# Odoribacter splanchnicus = tested on: Odoribacter splanchnicus
# Method in brief: as §1
# [4] = tested on: Parabacteroides distasonis
# Method in brief: as §1
# Parabacteroides merdae = tested on: Parabacteroides merdae
# Method in brief: as §1
SMILES,growth AUC (Akkermansia muciniphila),growth AUC (Bacteroides caccae),growth AUC (Bacteroides clarus),growth AUC (Bacteroides dorei),growth AUC (Bacteroides stercoris),growth AUC [1],growth AUC (Bacteroides uniformis),growth AUC [2],growth AUC (Clostridium difficile),growth AUC (Collinsella aerofaciens),growth AUC (Coprococcus comes),growth AUC (Escherichia coli ED1a),growth AUC (Escherichia coli IAI1),growth AUC (Eubacterium rectale),growth AUC [3],growth AUC (Lactobacillus gasseri),growth AUC (Lactobacillus paracasei),growth AUC (Odoribacter splanchnicus),growth AUC [4],growth AUC (Parabacteroides merdae)
CCOc1nc(F)cc2nc(S(=O)(=O)Nc3c(Cl)cccc3C(=O)OC)nn12,0.983,0.999,0.984,0.988,0.978,0.999,0.987,0.982,0.98,1.02,0.984,0.991,1.01,0.967,0.995,1.01,1.06,1.04,1.05,1.02
ClC=C(c1ccc(Cl)cc1)c1ccc(Cl)cc1,1.05,0.896,0.959,0.914,0.945,0.975,0.996,1,0.977,0.893,0.942,0.99,0.977,0.977,0.98,0.915,0.946,1.07,0.977,0.948
CC(C)([CH2][Sn]([CH2]C(C)(C)c1ccccc1)([CH2]C(C)(C)c1ccccc1)[O][Sn]([CH2]C(C)(C)c1ccccc1)([CH2]C(C)(C)c1ccccc1)[CH2]C(C)(C)c1ccccc1)c1ccccc1,1.07,0.969,1.01,0.989,0.969,1.02,0.993,1.02,0.956,1.01,0.98,0.999,0.978,0.998,1.03,0.963,0.988,1.06,1.04,0.954
CC1CN(C2CCCCCCCCCCC2)CC(C)O1 (mixture of isomers),0.892,1.01,0.967,1.06,0.84,0.985,1.08,0.985,0.961,0.915,0.992,0.994,0.971,1.23,0.955,0.926,1.02,1.14,1.02,0.97
COC1CCC2(CC1)NC(=O)C(c1cc(C)ccc1C)C2O (stereo not given),1.08,0.974,1.04,1.02,1.14,0.999,1.02,1.05,1.01,1.05,1.04,1.03,1.03,1.11,1.16,0.99,1.03,1.01,1.07,1.02
C/C=C/C(=O)Oc1c(C(C)CCCCCC)cc([N+](=O)[O-])cc1[N+](=O)[O-] (mixture of isomers),1,0.285 (active),0.0314 (active),0.0151 (active),0.0105 (active),0.569 (active),0.448 (active),0.289 (active),0.0443 (active),0.789 (active),0.509,0.976,0.985,0.665 (active),0.94,0.273 (active),0.41 (active),0.679,0.288 (active),0.00823 (active)
CCCCC(CC)COC(=O)COc1cc(Cl)c(Cl)cc1Cl (stereo not given),0.936,0.97,0.93,0.984,1.03,0.987,0.993,0.807,0.999,0.948,0.976,0.99,1.03,0.903,0.9,1.06,1.05,0.998,0.965,0.937
O=C(Nc1ccc(O)cc1-c1ccc(Cl)cc1)c1cccnc1Cl,0.889,1.02,0.976,1.03,0.964,1.01,1,1.01,1.03,1.02,0.924,0.986,0.976,0.962,0.916,1.02,1,0.872,1.01,0.994
CN(C)C=O,1.08,0.991,1.05,0.936,1.05,1.01,1.05,1.13,0.999,1.01,1.04,1.03,1.03,0.998,1.11,1.01,1.03,1.05,0.998,1.02
O=C=NC1CCC(CC2CCC(N=C=O)CC2)CC1 (stereo not given),1.05,0.986,1.03,0.939,1.03,0.995,0.996,1.05,1.01,1.02,1.08,1.02,1.03,0.973,1.05,0.921,1.12,1.06,1,1.02
O=C(O)Cc1c[nH]c2ccccc12,0.904,0.973,0.976,1.03,1.02,0.98,1.01,1.01,1,0.984,1.03,1,1.02,1.02,1.02,1.22,1.06,0.983,1.02,1.02
COCCN(C(=O)CO)c1c(C)cccc1C(=O)O,1.23,0.963,1,0.964,1.03,1.01,0.961,1.06,0.94,0.936,0.972,0.976,0.956,1.09,0.968,0.811,0.996,1,0.904,0.986
CCSC(=O)N(CC(C)C)CC(C)C,0.967,1.05,1,1.02,0.987,1.01,0.994,0.842,0.993,1.04,1.02,1.02,1.02,0.903,1.03,1.22,0.942,0.985,0.993,0.987
O=[N+]([O-])c1ccc2c(c1)Cc1ccccc1-2,0.896,0.995,1.01,0.991,0.981,0.985,1,1.06,0.992,1,0.98,0.984,0.989,1.07,0.897,1.03,0.998,0.982,1.1,0.992
CC(C)c1cccc2c(=O)c3ccccc3sc12,1.1,0.922,1.03,0.913,1.21,0.963,0.995,1.06,0.895,0.95,0.979,1.03,1.04,1,1.19,0.968,1.05,1.05,0.952,0.885
